{
  "source": "PubChem BioAssay (NCI)",
  "note": "Compounds without any hit were thinned out: in the full panel of roughly 83,000, 20% have a hit.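 Testing used 96-well plates and a 48-hour single-concentration exposure. Example: -40 means 40% of the starting cells died.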 Activity calls are given as the source filed them. The calls were made as follows: active = growth percent below 10; inactive = the rest.",
  "data": [
    {"test_system": "OVCAR-8 ovarian", "experiment": "NCI-60 one-dose screen, 48 h (100 = growth as untreated, 0 = no growth, -100 = all killed)", "details": "10 µM unless noted", "values": [
      {"smiles": "Cc1ccc(NC(=O)c2ccc(CN3CCN(C)CC3)c(C(F)(F)F)c2)cc1Oc1ccc(-c2[nH]nc3ncnc(N)c23)cc1", "growth": "94.5% (inactive)"},
      {"smiles": "COc1ccc([C@H]2c3[nH]c4ccccc4c3C[C@@H]3C(=O)N(C4CCN(Cc5ccccc5)CC4)CC(=O)N23)c(OC)c1", "growth": "88.7% (inactive)"},
      {"smiles": "IP(CCCSc1n(Cc2ccc3ccccc3c2)c(-c2ccccc2)c(-c2ccccc2)[n+]1Cc1ccc2ccccc2c1)(c1ccccc1)(c1ccccc1)c1ccccc1", "growth": "38.6% (inactive)"},
      {"smiles": "O=C1NC(=O)c2c1c1c3ccccc3ccc1c1[nH]c3ccccc3c21", "growth": "6.43% (active)"},
      {"smiles": "COc1cc(/C=N/n2cnc3oc(-c4ccccc4)cc3c2=N)cc(CN2CCN(C)CC2)c1O", "growth": "93.9% (inactive)"},
      {"smiles": "COC1=C(c2ccccc2)C(=O)C(OC)=C(c2ccccc2)C1=O", "growth": "100% (inactive)"},
      {"smiles": "Cc1ccc(-c2csc(N/N=C/c3nc4ccccc4n3C3CC3)n2)cc1", "growth": "18.9% (inactive)"},
      {"smiles": "CC(C)=CCc1c(O)c(CC=C(C)C)c2c(c1O)C(=O)C1=C[C@@H]3C[C@H]4C(C)(C)O[C@@](C/C=C(\\C)C(=O)O)(C3=O)[C@@]14O2", "growth": "10.1% (inactive)"},
      {"smiles": "CN1CCN(c2nc(-c3csc(-c4ccncc4)n3)cc3ccccc23)CC1", "growth": "84% (inactive)"},
      {"smiles": "CN1C(=O)N(C)C2C1NN=c1s/c(=C\\c3ccccn3)c(=O)n12", "note": "(configuration not stated)", "growth": "101% (inactive)"},
      {"smiles": "CC(C)SC1=NC(=C(C(=N1)NC2=ClC=CC=C2)C#N)C3=CC=CC=C3", "growth": "46.8% (inactive)"},
      {"smiles": "CC(=O)NC(C)(C)C(=O)N[C@@H](C)C(=O)NC(C)(C)C(=O)N[C@@H](C)C(=O)NC(C)(C)C(=O)N[C@@H](C)C(=O)N[C@@H](CCC(N)=O)C(=O)NC(C)(C)C(=O)N[C@H](C(=O)NC(C)(C)C(=O)NCC(=O)N[C@@H](CC(C)C)C(=O)NC(C)(C)C(=O)N1CCC[C@H]1C(=O)N[C@H](C(=O)NC(C)(C)C(=O)NC(C)(C)C(=O)N[C@@H](CCC(N)=O)C(=O)N[C@@H](CCC(N)=O)C(=O)N[C@H](CO)CC1CCCCC1)C(C)C)C(C)C", "growth": "44.2% [5 µM] (inactive)"}
    ]}
  ]
}
